Measurements: PubChem BioAssay (NCI)
This is part of a sample that, as a whole, favours compounds with a hit. Of some 83,000 tested, about 20% had one in any assay.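 Activity criterion: percent growth below 10, measured after cells in 96-well plates were exposed to a single compound concentration for 48 hours.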 Active and inactive are the calls of the source.

Key:
Test in all cases: NCI-60 one-dose screen, 48 h (100 = growth as untreated, 0 = no growth, -100 = all killed)
Details in all cases: 10 µM
NCI-H23 lung = tested on: NCI-H23 lung
NCI-H226 lung = tested on: NCI-H226 lung
NCI-H322M lung = tested on: NCI-H322M lung
HOP-62 NSCLC = tested on: HOP-62 NSCLC
NCI-H460 lung = tested on: NCI-H460 lung
HOP-92 NSCLC = tested on: HOP-92 NSCLC
NCI-H522 lung = tested on: NCI-H522 lung
A549/ATCC NSCLC = tested on: A549/ATCC NSCLC
786-0 renal = tested on: 786-0 renal
COLO 205 colon = tested on: COLO 205 colon
DU-145 prostate = tested on: DU-145 prostate
K-562 leukemia = tested on: K-562 leukemia
MALME-3M melanoma = tested on: MALME-3M melanoma
MDA-MB-231 breast = tested on: MDA-MB-231 breast
RXF 393 renal = tested on: RXF 393 renal
SF-268 CNS = tested on: SF-268 CNS
SF-295 CNS = tested on: SF-295 CNS
SF-539 CNS = tested on: SF-539 CNS
UACC-257 melanoma = tested on: UACC-257 melanoma
M14 melanoma = tested on: M14 melanoma

Measured: growth

CO[C@H]1CSS[C@@H]1Cn1nc(-c2ccc(Oc3ccccc3)cc2)c2c(N)ncnc21
active: NCI-H522 lung -13% | K-562 leukemia 7.28% | MALME-3M melanoma -38.2% | MDA-MB-231 breast 9.69% | UACC-257 melanoma -3.47% | M14 melanoma -93%
inactive: NCI-H23 lung 40.4% | NCI-H226 lung 16.6% | NCI-H322M lung 53.4% | HOP-62 NSCLC 41.3% | NCI-H460 lung 21.1% | HOP-92 NSCLC 20.5% | A549/ATCC NSCLC 22.1% | 786-0 renal 45% | COLO 205 colon 36.1% | DU-145 prostate 38.3% | RXF 393 renal 18.6% | SF-268 CNS 32.4% | SF-295 CNS 35.4% | SF-539 CNS 36.1%

N#Cc1c(-c2ccc(F)cc2)nc(SCc2ccc(F)cc2)nc1N1CCOCC1
inactive: NCI-H23 lung 71.8% | NCI-H226 lung 48.4% | NCI-H322M lung 78.4% | HOP-62 NSCLC 24.3% | NCI-H460 lung 73.9% | HOP-92 NSCLC 34.3% | NCI-H522 lung 55% | A549/ATCC NSCLC 69% | 786-0 renal 24.7% | COLO 205 colon 97.7% | DU-145 prostate 77.8% | K-562 leukemia 83.8% | MALME-3M melanoma 58.6% | MDA-MB-231 breast 50.5% | RXF 393 renal 41.6% | SF-268 CNS 43.4% | SF-295 CNS 36.9% | SF-539 CNS 49% | UACC-257 melanoma 77.1% | M14 melanoma 92.2%

O=c1oc2ccc(-c3ccc(F)cc3F)cc2c(=O)n1-c1ccc(F)c(Cl)c1
active: NCI-H23 lung -49.8% | NCI-H226 lung -24.8% | NCI-H322M lung -1.73% | HOP-62 NSCLC -25.9% | NCI-H460 lung -0.567% | HOP-92 NSCLC -22% | NCI-H522 lung -17.7% | A549/ATCC NSCLC 8.87% | 786-0 renal 7.54% | COLO 205 colon 7.64% | K-562 leukemia 3.74% | MALME-3M melanoma -29.1% | MDA-MB-231 breast -27.6% | RXF 393 renal -19.7% | SF-268 CNS 2.31% | SF-295 CNS -80.3% | SF-539 CNS -5.14% | UACC-257 melanoma -15.9%
inactive: DU-145 prostate 12.6% | M14 melanoma 12.8%

COc1ccc(C(=O)NC(=S)N2CCN(c3ncnc4c3cnn4-c3ccccc3)CC2)cc1
inactive: NCI-H23 lung 60% | NCI-H322M lung 66.8% | HOP-62 NSCLC 31.9% | NCI-H460 lung 55.8% | HOP-92 NSCLC 32% | NCI-H522 lung 41.2% | A549/ATCC NSCLC 58.8% | 786-0 renal 82.8% | COLO 205 colon 79.7% | DU-145 prostate 79.9% | K-562 leukemia 62.7% | MALME-3M melanoma 57.8% | MDA-MB-231 breast 80.2% | RXF 393 renal 49.9% | SF-268 CNS 63.8% | SF-295 CNS 57.8% | SF-539 CNS 32.3% | UACC-257 melanoma 54.4% | M14 melanoma 63.1%
active: NCI-H226 lung 9.11%

C/C(=C\CC/C=C(\C)CC/C=C(\C)CC[C@@H](O)C(C)(C)O)CC/C=C(\C)CC[C@@H](O)C(C)(C)O
active: SF-295 CNS 9.52%
inactive: NCI-H23 lung 31.8% | NCI-H226 lung 38.8% | NCI-H322M lung 98.1% | HOP-62 NSCLC 96.6% | NCI-H460 lung 32% | HOP-92 NSCLC 26% | NCI-H522 lung 21.8% | A549/ATCC NSCLC 26.1% | 786-0 renal 47.4% | COLO 205 colon 41.9% | DU-145 prostate 63.7% | K-562 leukemia 10.4% | MALME-3M melanoma 44.8% | MDA-MB-231 breast 61.4% | RXF 393 renal 16.5% | SF-268 CNS 57.5% | SF-539 CNS 43% | UACC-257 melanoma 21.1% | M14 melanoma 22.7%

COc1ccc(CCN2C(=O)/C(=C/c3csc(C#N)n3)SC2=S)cc1OC
inactive: NCI-H23 lung 38.5% | NCI-H226 lung 100% | NCI-H322M lung 101% | HOP-62 NSCLC 111% | NCI-H460 lung 98.4% | A549/ATCC NSCLC 95% | 786-0 renal 21.1% | MDA-MB-231 breast 95.7% | SF-268 CNS 99.4% | SF-295 CNS 98.7% | UACC-257 melanoma 13.4%
active: HOP-92 NSCLC -5.19% | NCI-H522 lung -66.7% | COLO 205 colon -27.5% | DU-145 prostate -10.9% | K-562 leukemia 1.08% | MALME-3M melanoma 2.58% | RXF 393 renal -1.04% | SF-539 CNS -1.47% | M14 melanoma 2.13%

COc1ccc(-c2ccc(/C=N/NC(=O)c3[nH]c4ccc(Br)cc4c3-c3ccccc3)s2)cc1
inactive: NCI-H23 lung 68.8% | NCI-H226 lung 105% | NCI-H322M lung 92.3% | HOP-62 NSCLC 96.1% | NCI-H460 lung 27.7% | HOP-92 NSCLC 120% | NCI-H522 lung 82.9% | A549/ATCC NSCLC 71.9% | 786-0 renal 112% | COLO 205 colon 97.6% | DU-145 prostate 104% | K-562 leukemia 87.6% | MALME-3M melanoma 115% | MDA-MB-231 breast 59.5% | RXF 393 renal 74.2% | SF-268 CNS 60% | SF-295 CNS 71.6% | SF-539 CNS 71.7% | UACC-257 melanoma 106% | M14 melanoma 106%
